Test results: PMC8384837, “Expanding the binding specificity for RNA recognition by a PUF domain”

Tests used:
Assay in all cases: yeast three-hybrid, YBZ-1, SC-Leu-His + 0.5 mM 3-AT, 4 days
Conditions in all cases: tags: N-Gal4 AD-HA kept; label: inside an RPR1-promoter hybrid RNA with tandem MS2 sites; ssRNA
PUM1 PUF domain R5-KRE = PUM1 PUF domain R5-KRE (Homo sapiens, UniProt Q14671 828-1176, C1007K;Q1011E)
Summary of the method: (§1)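 Sequencing with Illumina followed PCR amplification of the repeat regions from transformants grown four days on SC-Leu (input) or SC-Leu-His + 0.5 mM 3-AT (selection). The transformants were strain YBZ-1 with a LexA–MS2 coat fusion and a HIS3 reporter, carrying Pumilio-1 PUF domain libraries and matching RNA elements. The interaction score is the log change in variant frequency from input to selection, computed in log2 with a pseudocount of 1 for absent variants.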

PUM1 PUF domain R5-KSW = PUM1 PUF domain R5-KSW (Homo sapiens, UniProt Q14671 828-1176, C1007K;R1008S;Q1011W)
PUM1 PUF domain R5-KSW, sequence (Q14671 828-1176 C1007K/R1008S/Q1011W): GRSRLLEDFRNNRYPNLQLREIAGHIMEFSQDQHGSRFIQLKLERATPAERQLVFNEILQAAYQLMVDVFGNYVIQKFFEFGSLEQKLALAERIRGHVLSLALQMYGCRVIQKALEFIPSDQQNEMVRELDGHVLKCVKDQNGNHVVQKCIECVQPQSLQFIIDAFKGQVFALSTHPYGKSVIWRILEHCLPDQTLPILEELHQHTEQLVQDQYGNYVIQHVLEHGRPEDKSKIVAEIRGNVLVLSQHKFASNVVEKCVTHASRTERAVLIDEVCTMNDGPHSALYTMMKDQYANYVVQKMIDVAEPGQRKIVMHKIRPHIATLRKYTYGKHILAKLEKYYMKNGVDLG
Summary of the method: as §1

PUM1 PUF domain R3-GYF = PUM1 PUF domain R3-GYF (Homo sapiens, UniProt Q14671 828-1176, C935G;R936Y;Q939F)
Summary of the method: as §1

PUM1 PUF domain R3-YRF = PUM1 PUF domain R3-YRF (Homo sapiens, UniProt Q14671 828-1176, C935Y;Q939F)
Summary of the method: as §1

PUM1 PUF domain R4-DFV = PUM1 PUF domain R4-DFV (Homo sapiens, UniProt Q14671 828-1176, N971D;H972F;Q975V)
Summary of the method: as §1

PUM1 PUF domain R6-GFM = target: T1, PUM1 PUF domain R6-GFM (Homo sapiens, UniProt Q14671 828-1176, N1043G;Y1044F;Q1047M)
T1 sequence: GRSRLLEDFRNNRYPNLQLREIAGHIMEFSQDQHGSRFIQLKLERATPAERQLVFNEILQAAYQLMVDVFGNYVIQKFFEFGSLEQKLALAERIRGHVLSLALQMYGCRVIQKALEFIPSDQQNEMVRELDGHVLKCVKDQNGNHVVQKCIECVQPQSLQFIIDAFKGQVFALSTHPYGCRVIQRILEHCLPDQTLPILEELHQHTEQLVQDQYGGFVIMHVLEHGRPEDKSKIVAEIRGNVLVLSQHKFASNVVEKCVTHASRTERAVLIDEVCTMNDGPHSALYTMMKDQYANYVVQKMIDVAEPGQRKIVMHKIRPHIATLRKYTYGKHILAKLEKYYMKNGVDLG
Summary of the method: as §1

PUM1 PUF domain R3-RQE = PUM1 PUF domain R3-RQE (Homo sapiens, UniProt Q14671 828-1176, C935R;R936Q;Q939E)
Summary of the method: as §1

PUM1 PUF domain R3-RQP = PUM1 PUF domain R3-RQP (Homo sapiens, UniProt Q14671 828-1176, C935R;R936Q;Q939P)
Summary of the method: as §1

PUM1 PUF domain R3-LHY = PUM1 PUF domain R3-LHY (Homo sapiens, UniProt Q14671 828-1176, C935L;R936H;Q939Y)
Summary of the method: as §1

PUM1 PUF domain R3-RRE = PUM1 PUF domain R3-RRE (Homo sapiens, UniProt Q14671 828-1176, C935R;Q939E)
Summary of the method: as §1

PUM1 PUF domain R8-YYK = PUM1 PUF domain R8-YYK (Homo sapiens, UniProt Q14671 828-1176, N1122Y;Q1126K)
Summary of the method: as §1

PUM1 PUF domain R4-NRR = PUM1 PUF domain R4-NRR (Homo sapiens, UniProt Q14671 828-1176, H972R;Q975R)
Summary of the method: as §1

PUM1 PUF domain R4-KSQ = PUM1 PUF domain R4-KSQ (Homo sapiens, UniProt Q14671 828-1176, N971K;H972S)
Summary of the method: as §1

PUM1 PUF domain R7-ERQ = PUM1 PUF domain R7-ERQ (Homo sapiens, UniProt Q14671 828-1176, S1079E;N1080R;E1083Q)
PUM1 PUF domain R7-ERQ, sequence (Q14671 828-1176 S1079E/N1080R/E1083Q): as the sequence (Q14671 828-1176 C1007K/R1008S/Q1011W) above, with K180C, S181R, W184Q, S252E, N253R, E256Q counted along it
Summary of the method: as §1

PUM1 PUF domain R7-RQR = PUM1 PUF domain R7-RQR (Homo sapiens, UniProt Q14671 828-1176, S1079R;N1080Q;E1083R)
PUM1 PUF domain R7-RQR, sequence (Q14671 828-1176 S1079R/N1080Q/E1083R): as the sequence (Q14671 828-1176 C1007K/R1008S/Q1011W) above, with K180C, S181R, W184Q, S252R, N253Q, E256R counted along it
Summary of the method: as §1

PUM1 PUF domain R1-SFK = PUM1 PUF domain R1-SFK (Homo sapiens, UniProt Q14671 828-1176, R864F;Q867K)
Summary of the method: as §1

PUM1 PUF domain R5-NSI = PUM1 PUF domain R5-NSI (Homo sapiens, UniProt Q14671 828-1176, C1007N;R1008S;Q1011I)
PUM1 PUF domain R5-NSI, sequence (Q14671 828-1176 C1007N/R1008S/Q1011I): as the sequence (Q14671 828-1176 C1007K/R1008S/Q1011W) above, with K180N, W184I counted along it
Summary of the method: as §1

PUM1 PUF domain R7-TMG = PUM1 PUF domain R7-TMG (Homo sapiens, UniProt Q14671 828-1176, S1079T;N1080M;E1083G)
PUM1 PUF domain R7-TMG, sequence (Q14671 828-1176 S1079T/N1080M/E1083G): as the sequence (Q14671 828-1176 C1007K/R1008S/Q1011W) above, with K180C, S181R, W184Q, S252T, N253M, E256G counted along it
Summary of the method: as §1

PUM1 PUF domain R1-QLT = PUM1 PUF domain R1-QLT (Homo sapiens, UniProt Q14671 828-1176, S863Q;R864L;Q867T)
Summary of the method: as §1

PUM1 PUF domain R5-KRE, sequence (Q14671 828-1176 C1007K/Q1011E): as the sequence (Q14671 828-1176 C1007K/R1008S/Q1011W) above, with S181R, W184E counted along it

## GGCUAGAACUAGUGGAUCCCCCGGCGCCCGGCGGCUCGAGCCCGGGUAAGUGUCAAUAGUCUGCAUGCCGCCGGGCGCCAUGCCUGCAGGUCGACUCUAGAAAACAUG
PUM1 PUF domain R5-KRE
  binding signal: 2.98 log2 enrichment (interaction score)
PUM1 PUF domain R5-KSW
  binding signal: 2.82 log2 enrichment (interaction score)

## GGCUAGAACUAGUGGAUCCCCCGGCGCCCGGCGGCUCGAGCCCGGGUAAGUGUAAAUAGUCUGCAUGCCGCCGGGCGCCAUGCCUGCAGGUCGACUCUAGAAAACAUG
PUM1 PUF domain R3-GYF
  binding signal: 5.74 log2 enrichment (interaction score)
PUM1 PUF domain R3-YRF
  binding signal: 1.16 log2 enrichment (interaction score)
PUM1 PUF domain R4-DFV
  binding signal: 6 log2 enrichment (interaction score)
PUM1 PUF domain R6-GFM
  binding signal: 3.52 log2 enrichment (interaction score)

## GGCUAGAACUAGUGGAUCCCCCGGCGCCCGGCGGCUCGAGCCCGGGUAAGUGUAAUUAGUCUGCAUGCCGCCGGGCGCCAUGCCUGCAGGUCGACUCUAGAAAACAUG
PUM1 PUF domain R3-RQE
  binding signal: 2.81 log2 enrichment (interaction score)
PUM1 PUF domain R3-RQP
  binding signal: 3.85 log2 enrichment (interaction score)
PUM1 PUF domain R3-LHY
  binding signal: 4.13 log2 enrichment (interaction score)
PUM1 PUF domain R3-RRE
  binding signal: 3.8 log2 enrichment (interaction score)

## GGCUAGAACUAGUGGAUCCCCCGGCGCCCGGCGGCUCGAGCCCGGGUAAGCGUAAAUAGUCUGCAUGCCGCCGGGCGCCAUGCCUGCAGGUCGACUCUAGAAAACAUG
PUM1 PUF domain R8-YYK
  binding signal: 4.78 log2 enrichment (interaction score)

## GGCUAGAACUAGUGGAUCCCCCGGCGCCCGGCGGCUCGAGCCCGGGUAAGUGUAUAUAGUCUGCAUGCCGCCGGGCGCCAUGCCUGCAGGUCGACUCUAGAAAACAUG
PUM1 PUF domain R4-NRR
  binding signal: 1.51 log2 enrichment (interaction score)
PUM1 PUF domain R4-KSQ
  binding signal: 3.81 log2 enrichment (interaction score)

## GGCUAGAACUAGUGGAUCCCCCGGCGCCCGGCGGCUCGAGCCCGGGUAAGUGUACAUAGUCUGCAUGCCGCCGGGCGCCAUGCCUGCAGGUCGACUCUAGAAAACAUG
PUM1 PUF domain R4-NRR
  binding signal: 3.57 log2 enrichment (interaction score)
PUM1 PUF domain R4-DFV
  binding signal: 3.48 log2 enrichment (interaction score)

## GGCUAGAACUAGUGGAUCCCCCGGCGCCCGGCGGCUCGAGCCCGGGUAAGUCUAAAUAGUCUGCAUGCCGCCGGGCGCCAUGCCUGCAGGUCGACUCUAGAAAACAUG
PUM1 PUF domain R7-ERQ
  binding signal: 2.6 log2 enrichment (interaction score)
PUM1 PUF domain R7-RQR
  binding signal: 3.17 log2 enrichment (interaction score)

## GGCUAGAACUAGUGGAUCCCCCGGCGCCCGGCGGCUCGAGCCCGGGUAAGUGUAAGUAGUCUGCAUGCCGCCGGGCGCCAUGCCUGCAGGUCGACUCUAGAAAACAUG
PUM1 PUF domain R3-YRF
  binding signal: 5.65 log2 enrichment (interaction score)

## GGCUAGAACUAGUGGAUCCCCCGGCGCCCGGCGGCUCGAGCCCGGGUAAGUGUAAAUCGUCUGCAUGCCGCCGGGCGCCAUGCCUGCAGGUCGACUCUAGAAAACAUG
PUM1 PUF domain R1-SFK
  binding signal: 6.11 log2 enrichment (interaction score)

## GGCUAGAACUAGUGGAUCCCCCGGCGCCCGGCGGCUCGAGCCCGGGUAAGUGUUAAUAGUCUGCAUGCCGCCGGGCGCCAUGCCUGCAGGUCGACUCUAGAAAACAUG
PUM1 PUF domain R5-NSI
  binding signal: 3.96 log2 enrichment (interaction score)

## GGCUAGAACUAGUGGAUCCCCCGGCGCCCGGCGGCUCGAGCCCGGGUAAGUUUAAAUAGUCUGCAUGCCGCCGGGCGCCAUGCCUGCAGGUCGACUCUAGAAAACAUG
PUM1 PUF domain R7-RQR
  binding signal: 4.97 log2 enrichment (interaction score)
PUM1 PUF domain R7-TMG
  binding signal: 2.65 log2 enrichment (interaction score)

## GGCUAGAACUAGUGGAUCCCCCGGCGCCCGGCGGCUCGAGCCCGGGUAAGUGUAAAUUGUCUGCAUGCCGCCGGGCGCCAUGCCUGCAGGUCGACUCUAGAAAACAUG
PUM1 PUF domain R1-QLT
  binding signal: 2.41 log2 enrichment (interaction score)
